High-throughput results: PubChem, National Center for Advancing Translational Sciences (NCATS)
DT40 TDP1 no CPT: qHTS for Inhibitors of human tyrosyl-DNA phosphodiesterase 1 (TDP1): qHTS in cells in absence of CPT; AID 686978, 2013; Potency, µM (titrated, usually from 46.2 µM), for inactives: at the top dose activity change, negative = growth inhibition, usual class: inhibitors; hit rate 15% among 420,000; DT40 Tdp1-/- hTDP1 cells, no CPT, ATP luminescence, 48 h; also: nearly all actives have a fitted effect of over 55% in size
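Chicken DT40 Tdp1-/- cells complemented with human TDP1, screened without camptothecin (DMSO vehicle only), 400 cells/well. Compounds pin-transferred, cells incubated at 37 °C for at least 48 hr. Growth read as ATP-dependent luminescence (CellTiter-Glo, 30 min at RT).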
HT1080 IDH1KD tx: toxicity to HT-1080 IDH1 knockdown cells (counter line). HT-1080 IDH1 knockdown viability, ATP luminescence, 48 h. Potency, µM (doses to about 46.1 µM), for inactives: at the highest dose activity, negative = toxicity, hits mostly cytotoxic. hit rate 2% among 360,000. AID 686971;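 also: 0% = DMSO wells and -100% = cell-free medium wells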
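Cytotoxicity counter-line: IDH1KD HT-1080, 48 h, CellTiter-Glo. Curves classed by r2, magnitude and activity.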
KB-V1 cytotox: kills drug-selected multidrug resistant KB-V1 cells; KB-V1 MDR cells viability, CellTiter-Glo, 72 h; hit rate 3.4% among 400,000; Potency, µM (highest dose often 46.1 µM), usual class: cytotoxic; also: nearly all actives have a fitted effect of over 60% in size
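Potencies derive from concentration-effect curves fitted to normalized luminescence (CellTiter-Glo) of KB-V1 cells treated for 72 h at 37 degrees C in phenol-red-free DMEM containing 10% FBS.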
KB-3-1 cytotox: kills parental KB-3-1 adenocarcinoma cells; Potency, µM (top dose mostly 46.1 µM), hits mostly cytotoxic; hit rate 1.4% among 400,000; AID 1347075; KB-3-1 viability, CellTiter-Glo ATP luminescence, 72 h; also: nearly all actives have a fitted effect of over 60% in size
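Cells are dispensed, compounds pinned in, plates held at 37 °C for 72 h, then CellTiter-Glo is added and luminescence read after 10 minutes. Cell line: parental KB-3-1 in phenol-red-free DMEM, 10% FBS.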
DT40 TDP1 CPT: growth inhibition of DT40 Tdp1-/-;hTDP1 cells with camptothecin (screen for TDP1 inhibitors); chicken DT40 Tdp1-/-;hTDP1 cells + 20 nM CPT, ATP luminescence, 48 h; Potency, µM (highest dose often 46.2 µM), without a hit: top-dose activity change, negative = growth inhibition, actives largely listed as inhibitors; hit rate 12% among 420,000; also: nearly all actives have a fitted effect of over 55% in size
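Chicken DT40 Tdp1-/- cells complemented with human TDP1, 400 cells/well, exposed to compounds plus 20 nM camptothecin for at least 48 h at 37 C; viability read as ATP content by CellTiter-Glo luminescence.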
HT1080-NT tox: kills 2HG-producing HT-1080-NT fibrosarcoma cells; HT-1080-NT fibrosarcoma viability, CellTiter-Glo ATP luminescence, 48 h; Potency, µM (top dose mostly 46.1 µM), without a hit: at the top dose activity, negative = less viability, most hits filed as cytotoxic; hit rate 1.6% among 360,000;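 also: NT is the 2HG producing partner of a matched IDH1 knockdown line; 0% = DMSO-treated cells and -100% = media-only wells without cells; nearly all actives have a fitted effect of over 55% in size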
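Luminescent CellTiter-Glo readout after 48 hours of compound exposure at 37 degrees C defined viability of HT-1080-NT cells. Activity was normalized to DMSO wells and cell-free media wells; concentration-response curves were fitted and assigned curve classes.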
* hit, by the source's call; [ ] = dose if it differs, or a comment. Hits are enriched below; roughly 19% of the tested compounds scored in any of these assays. Calls follow the shape of the dose curve; as a rule, active = well fitted curve in the direction sought with a large enough effect; inconclusive = small, poorly fitted or top-dose-only effect, or another doubt; inactive = no such curve, though single readings can be large; an effect the other way counts as inactive or inconclusive. Unless noted, % is scaled to controls: 0 for no effect and ±100 for the full control effect; potency is read from the fitted curve at half-maximal effect.

For COC(=O)/C=c1/s/c(=C(/C#N)C(=O)N2CCCCC2)n(-c2ccccc2)c1=O the results were DT40 TDP1 no CPT inconclusive, HT1080 IDH1KD tx -16%, KB-V1 cytotox inactive, KB-3-1 cytotox inactive, DT40 TDP1 CPT -20% and HT1080-NT tox 6%.
Screening Cc1nc(S(=O)(=O)c2ccc(Cl)cc2)nc2c1CCC2 returned DT40 TDP1 no CPT -1%, HT1080 IDH1KD tx 0%, KB-V1 cytotox 15µM*, KB-3-1 cytotox inactive, DT40 TDP1 CPT -2% and HT1080-NT tox -1%.
For Cc1ccc(C)n1-c1cccc(NC(=O)c2ccccc2)c1 the results were DT40 TDP1 no CPT inconclusive, HT1080 IDH1KD tx -26%, KB-V1 cytotox 23µM*, KB-3-1 cytotox inactive, DT40 TDP1 CPT inconclusive and HT1080-NT tox -14%.
Screening Cc1ccc(NC(=O)c2ccc(=O)n(CC(=O)Nc3cc(C)cc(C)c3)n2)cc1 returned DT40 TDP1 no CPT -25% and DT40 TDP1 CPT 3%.
Screening O=C(C1CCC(CNc2c(N3CCCCC3)c(=O)c2=O)CC1)N1CCCC1 (centres undefined) returned DT40 TDP1 no CPT 4%, HT1080 IDH1KD tx 0%, KB-V1 cytotox inactive, KB-3-1 cytotox inactive, DT40 TDP1 CPT 3% and HT1080-NT tox 0%.
`Cc1ccc(-c2noc(-c3nnn(CC(=O)Nc4cc(C)cc(C)c4)c3N)n2)cc1` gave DT40 TDP1 no CPT 1.5µM* and DT40 TDP1 CPT 1.3µM*.
Screening COc1ccc(Cl)cc1NC(=O)CN(C)C(=O)c1ccc(-n2nc(C)cc2C)cc1 returned DT40 TDP1 no CPT 15µM*, HT1080 IDH1KD tx -1%, KB-V1 cytotox inactive, KB-3-1 cytotox inactive, DT40 TDP1 CPT 18µM* and HT1080-NT tox -10%.
Screening COc1cccc(/C=N/NC(=O)c2cccc3ccccc23)c1 returned DT40 TDP1 no CPT inconclusive, HT1080 IDH1KD tx -17%, KB-V1 cytotox inactive, KB-3-1 cytotox inactive, DT40 TDP1 CPT inconclusive and HT1080-NT tox -12%.
Screening Cc1ccccc1N=Nc1c(C)[nH]n(C(N)=S)c1=O returned DT40 TDP1 no CPT 1.2µM*, HT1080 IDH1KD tx 10%, KB-V1 cytotox inconclusive, KB-3-1 cytotox inconclusive, DT40 TDP1 CPT 1.2µM* and HT1080-NT tox 4%.
`COC(=O)c1sccc1-n1cc2c(c1-c1ccccc1)c(=O)n(C)c(=O)n2C` gave DT40 TDP1 no CPT 21µM*, HT1080 IDH1KD tx 4%, KB-V1 cytotox inactive, KB-3-1 cytotox inconclusive, DT40 TDP1 CPT inconclusive and HT1080-NT tox 5%.
Screening CC(C)(C)n1nnnc1C(c1ccccc1)N1CCN(c2c(Cl)cncc2Cl)CC1 (centres undefined) returned DT40 TDP1 no CPT 16µM*, HT1080 IDH1KD tx 13%, KB-V1 cytotox inconclusive, KB-3-1 cytotox inconclusive, DT40 TDP1 CPT inconclusive and HT1080-NT tox 12%.
Screening Cc1c(C(=O)O)c(O)cc2c1C(=O)c1c(O)c([C@H]3O[C@H](CO)[C@@H](O)[C@H](O)[C@H]3O)c(O)c(O)c1C2=O returned DT40 TDP1 no CPT inconclusive, KB-V1 cytotox inactive, KB-3-1 cytotox inactive and DT40 TDP1 CPT 8.9µM*.
CCOc1ccc(CNc2ccc(N3CCCC3)cc2)cc1 was read as DT40 TDP1 no CPT 8.2µM*, HT1080 IDH1KD tx -29%, KB-V1 cytotox inactive, KB-3-1 cytotox inactive, DT40 TDP1 CPT 9.2µM* and HT1080-NT tox 3%.
`COc1ccccc1CNC(=O)COC(=O)c1ccc2c(=O)n3c(nc2c1)CCCCC3` gave DT40 TDP1 no CPT 7%, HT1080 IDH1KD tx -2%, KB-V1 cytotox inactive, KB-3-1 cytotox inactive, DT40 TDP1 CPT 1% and HT1080-NT tox -2%.
Nc1ccc2c(c1)C(=O)N(c1cccc3ccccc13)C2=O was read as DT40 TDP1 no CPT -25%, HT1080 IDH1KD tx -5%, KB-V1 cytotox inactive, KB-3-1 cytotox inactive, DT40 TDP1 CPT 0% and HT1080-NT tox -20%.
Screening C=C(C1=CCN(S(=O)(=O)C(C)(C)C)[C@H]1CCO)c1ccccc1 returned DT40 TDP1 no CPT 16µM*, HT1080 IDH1KD tx -2%, KB-V1 cytotox inactive, KB-3-1 cytotox inactive, DT40 TDP1 CPT inconclusive and HT1080-NT tox 4%.
Screening CCOC(=O)N1CCc2c(sc(NC(=O)CCS(=O)(=O)c3ccccc3)c2C(N)=O)C1 returned DT40 TDP1 no CPT inconclusive, HT1080 IDH1KD tx 1%, KB-V1 cytotox inactive, KB-3-1 cytotox inactive, DT40 TDP1 CPT inconclusive and HT1080-NT tox 1%.
Screening CCN(CC)c1ccc(NC(=O)Cn2nc(C)n3cccc3c2=O)c(C)c1 returned DT40 TDP1 no CPT 18µM*, KB-V1 cytotox inactive, KB-3-1 cytotox inactive and DT40 TDP1 CPT 15µM*.
For CC1O[C@@H](O[C@H](C)CC[C@@H](C)O)C(O)C[C@H]1O (some centres undefined) the results were DT40 TDP1 no CPT 1%, HT1080 IDH1KD tx 12%, KB-V1 cytotox inactive, KB-3-1 cytotox inactive, DT40 TDP1 CPT 10% and HT1080-NT tox 17%.
COc1ccc(C(=O)Nc2cccc(OCc3cc(=O)n4c5c(sc4n3)CCCC5)c2)cc1OC was read as DT40 TDP1 no CPT inconclusive, KB-V1 cytotox inactive, KB-3-1 cytotox inactive and DT40 TDP1 CPT -6%.
`Cn1c(=O)n(C)c2cc(NC(=O)c3ccc(F)cc3)c(Br)cc21` gave DT40 TDP1 no CPT -21%, HT1080 IDH1KD tx 12%, KB-V1 cytotox inactive, KB-3-1 cytotox inactive, DT40 TDP1 CPT 5% and HT1080-NT tox 10%.
COc1cccc(NC(=O)CCN2CCN(CCO)CC2)c1 was read as DT40 TDP1 no CPT -2%, KB-V1 cytotox inactive, KB-3-1 cytotox inactive and DT40 TDP1 CPT -15%.
Screening O=C(NCc1ccccc1Cl)c1ccc2sc([C@@H]3O[C@H](CO)[C@H](O)[C@H](O)[C@H]3O)nc2c1 returned DT40 TDP1 no CPT 1%, HT1080 IDH1KD tx 1%, KB-V1 cytotox inactive, KB-3-1 cytotox inactive, DT40 TDP1 CPT -1% and HT1080-NT tox 2%.
`O=C(/C=C/c1ccccc1)NC(=S)Nc1ccc(CN2CCOCC2)cc1` gave DT40 TDP1 no CPT 18µM*, HT1080 IDH1KD tx inconclusive, KB-V1 cytotox inconclusive, KB-3-1 cytotox inactive, DT40 TDP1 CPT inconclusive and HT1080-NT tox inconclusive.
`Cn1c(=O)c(C(=O)CN2CCc3ccccc32)c(N)n(Cc2ccccc2)c1=O` gave DT40 TDP1 no CPT 18µM*, HT1080 IDH1KD tx -17%, KB-V1 cytotox inactive, KB-3-1 cytotox inactive, DT40 TDP1 CPT 13µM* and HT1080-NT tox -2%.
